From PubChem
This is a sample that favours compounds with a hit; in the whole collection about 4% have one here.
Mtb UGM inh – Mtb UDP-galactopyranose mutase inhibition; 0.06% of 320,000 active; inhibition, % at 10 µM; purified UGM, fluorescence polarization probe displacement; P9WIQ1; in the data active = inhibition above about 10%, passing the limit was not always enough
Target sequence (P9WIQ1 whole entry, looked up): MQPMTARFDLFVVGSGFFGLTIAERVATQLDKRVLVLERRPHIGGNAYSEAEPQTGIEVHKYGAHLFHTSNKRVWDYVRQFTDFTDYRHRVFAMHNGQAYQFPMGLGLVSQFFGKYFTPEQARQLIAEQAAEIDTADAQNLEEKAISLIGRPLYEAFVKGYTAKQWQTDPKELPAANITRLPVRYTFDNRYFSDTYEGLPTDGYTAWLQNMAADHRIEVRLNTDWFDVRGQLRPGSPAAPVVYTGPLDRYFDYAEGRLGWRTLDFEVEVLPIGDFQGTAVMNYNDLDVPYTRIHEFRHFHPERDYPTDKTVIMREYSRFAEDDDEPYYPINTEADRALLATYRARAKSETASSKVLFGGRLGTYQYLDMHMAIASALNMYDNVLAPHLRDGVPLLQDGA
Rv3671c protease – inhibits the M. tuberculosis serine protease Rv3671c; AID 2606; inhibition, % at 5.96 µM; P9WHR9; 0.048% of 320,000 active; in the data active = inhibition above about 38%;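 note: extracellular domain of Rv3671c used as enzyme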
GDH-TPI inh – counter-screen for M. tuberculosis FBA inhibitors: GDH-TPI coupled enzymes; GDH-TPI coupled enzyme counterscreen, NADH absorbance; inhibition, % at 4.8 µM; 1.2% of 360,000 active; AID 588335; in the data active = inhibition above about 30%
RecA intein inh – blocks M. tuberculosis RecA intein splicing. P9WHJ3. cell-free RecA intein splicing, fluorescence. inhibition, % (no concentration beside the values). 0.75% of 290,000 active; in the data active = inhibition above about 30%
Mtb betalactam – beta-lactam sensitization of Mtb H37Rv | M. tuberculosis H37Rv growth with meropenem, percent inhibition | inhibition, % at 25 µM | 0.27% of 330,000 active; call rule not given here;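 note: growth measured after seven days incubation then overnight dye step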
FBA Mtb inh – Mtb fructose-bisphosphate aldolase inhibition; P9WQA3; purified M. tuberculosis FBA, fluorescence read-out; inhibition, % at 1 µM; 2.3% of 360,000 active; in the data active = inhibition above about 27%
Hits are given with their value.

`COCCSc1nnc(NC(=O)CS(=O)(=O)c2ccccc2)s1` gave Mtb UGM inh inactive, Rv3671c protease inactive, GDH-TPI inh inactive, RecA intein inh inactive, Mtb betalactam inactive and FBA Mtb inh inactive.
`COc1cc(OC)c(OC)cc1C=Cc1ccc2ccccc2n1` gave GDH-TPI inh 31 and FBA Mtb inh inactive.
Screening CCN(CC)C(=O)CSc1n[nH]c(=O)n1CCc1ccccc1 returned Mtb UGM inh inactive, Rv3671c protease inactive, GDH-TPI inh inactive, RecA intein inh inactive, Mtb betalactam inactive and FBA Mtb inh 148.
For CC(C)CC(=O)Nc1nc(-c2ccc(S(=O)(=O)N3CCOCC3)cc2)cs1 the results were GDH-TPI inh inactive, RecA intein inh inactive and FBA Mtb inh 31.
O=C1NC(=S)SC1=Cc1ccc(N(CCCl)CCCl)cc1 was read as GDH-TPI inh inactive and FBA Mtb inh inactive.
Screening O=C(COC(=O)c1cc[n+]([O-])cc1)Nc1ccccc1Sc1ccccc1 returned Mtb UGM inh inactive, Rv3671c protease inactive, GDH-TPI inh inactive, RecA intein inh inactive, Mtb betalactam inactive and FBA Mtb inh inactive.
For COc1ccc2cc3cc(C(=O)Nc4ccc5c(c4)OCCO5)oc3nc2c1 the results were Mtb UGM inh inactive, Rv3671c protease inactive, GDH-TPI inh 43.0, RecA intein inh inactive, Mtb betalactam inactive and FBA Mtb inh inactive.
`O=C(Nc1ccc(-c2cn3ccsc3n2)cc1)C1CC1` gave Mtb UGM inh inactive, Rv3671c protease inactive, GDH-TPI inh inactive, RecA intein inh inactive, Mtb betalactam inactive and FBA Mtb inh inactive.
Screening CCOC(=O)c1c(NC(=O)COC(=O)CCOc2ccc(OCC)cc2)sc(C(=O)N(C)C)c1C returned Mtb UGM inh inactive, Rv3671c protease inactive, GDH-TPI inh inactive, RecA intein inh inactive, Mtb betalactam inactive and FBA Mtb inh inactive.
CC(C)n1cc(-c2ccc(Cl)cc2)cc(C#N)c1=O was read as Mtb UGM inh inactive, Rv3671c protease inactive, GDH-TPI inh inactive, RecA intein inh inactive, Mtb betalactam inactive and FBA Mtb inh inactive.
`CC(/C=N/Nc1nnc(C)c(=O)[nH]1)=C\c1ccccc1` gave Mtb UGM inh inactive, Rv3671c protease inactive, GDH-TPI inh 32, RecA intein inh inactive, Mtb betalactam inactive and FBA Mtb inh inactive.
COc1cc(/C=C2\NC(=O)NC2=O)cc(Br)c1OC was read as Mtb UGM inh inactive, Rv3671c protease inactive, GDH-TPI inh 32, RecA intein inh inactive, Mtb betalactam inactive and FBA Mtb inh inactive.
`CCOc1ccc(/C=N/Nc2ccccn2)cc1OC` gave Mtb UGM inh inactive, Rv3671c protease inactive, GDH-TPI inh inactive, RecA intein inh inactive, Mtb betalactam inactive and FBA Mtb inh inactive.
For Cc1ccc2cc3cc(C(=O)NC4CC4)oc3nc2c1 the results were Mtb UGM inh inactive, Rv3671c protease inactive, GDH-TPI inh 48.7, RecA intein inh inactive, Mtb betalactam inactive and FBA Mtb inh inactive.
For COC(=O)c1cc2c(s1)-c1ccccc1OC2 the results were Mtb UGM inh inactive, Rv3671c protease inactive, GDH-TPI inh inactive, RecA intein inh inactive, Mtb betalactam inactive and FBA Mtb inh active.
For O=C(Cn1cc(COc2c(F)c(F)c(Br)c(F)c2F)nn1)c1ccc(O)cc1 the results were GDH-TPI inh 31.1 and FBA Mtb inh inactive.
Cc1ccc(S(=O)(=O)NC(CC(C)C)C(=O)Oc2ccc3c4c(c(=O)oc3c2)CCC4)cc1 (centres undefined) was read as Mtb UGM inh inactive, Rv3671c protease inactive, GDH-TPI inh inactive, RecA intein inh inactive, Mtb betalactam inactive and FBA Mtb inh active.
CCN(CC)C(=O)COc1ccc(-c2nnc(Nc3ccc(OC)c(C(=O)NC)c3)c3ccccc23)cc1 was read as Mtb UGM inh inactive, Rv3671c protease inactive, GDH-TPI inh 46, RecA intein inh inactive and FBA Mtb inh inactive.
Screening CCN1C(=O)/C(=C/N(C)C)c2ccccc21 returned Mtb UGM inh inactive, Rv3671c protease inactive, GDH-TPI inh 37.3, RecA intein inh inactive, Mtb betalactam inactive and FBA Mtb inh inactive.
Cc1ccc(C2=CC(=O)CC(C)(C)C2)cc1 was read as Mtb UGM inh inactive, Rv3671c protease inactive, GDH-TPI inh inactive, Mtb betalactam inactive and FBA Mtb inh inactive.
Screening COc1cc(F)cc(-c2ccc3c(c2)c(C#Cc2ccsc2)c(-c2cc(OC)cc(OC)c2)n3C)c1 returned Mtb UGM inh inactive, Rv3671c protease inactive, GDH-TPI inh 31.4, Mtb betalactam inactive and FBA Mtb inh inactive.
Screening O=C(Nc1cccnc1Cl)c1cc2c(s1)-c1ccccc1OC2 returned Mtb UGM inh inactive, Rv3671c protease inactive, GDH-TPI inh inactive, RecA intein inh inactive, Mtb betalactam inactive and FBA Mtb inh 152.7.
`O=C1NC2(CCCCC2)OC12CCCCC2` gave GDH-TPI inh inactive and FBA Mtb inh inactive.
For COc1cc([C@H]2[C@@H]3CCCC[C@]3(O)CCN2Cc2ccccc2F)ccc1O the results were Mtb UGM inh inactive, Rv3671c protease inactive, GDH-TPI inh inactive, RecA intein inh inactive, Mtb betalactam inactive and FBA Mtb inh inactive.
For CC(=O)NCC1COc2ccccc2O1 (centres undefined) the results were Mtb UGM inh inactive, Rv3671c protease inactive, GDH-TPI inh inactive, RecA intein inh inactive, Mtb betalactam inactive and FBA Mtb inh inactive.
For CCOC(=O)c1[nH]cc(-c2ccccc2)c1N1CCOCC1 the results were Mtb UGM inh inactive, Rv3671c protease inactive, GDH-TPI inh inactive, Mtb betalactam inactive and FBA Mtb inh inactive.
`CCSc1nnc(-c2cccnc2)n1-c1ccc(C)c(Cl)c1` gave Mtb UGM inh inactive, Rv3671c protease inactive, GDH-TPI inh inactive, Mtb betalactam inactive and FBA Mtb inh inactive.
Screening Cc1cc(=O)oc2c(N)nccc12 returned FBA Mtb inh inactive.
CCCOc1ccc(-c2csc3ncn(Cc4ccc(C(=O)O)cc4)c(=O)c23)cc1 was read as Mtb UGM inh inactive, Rv3671c protease inactive, GDH-TPI inh inactive, RecA intein inh inactive, Mtb betalactam inactive and FBA Mtb inh inactive.
Screening N#Cc1ccccc1OCC(=O)NCC1(N2CCCCC2)CCCCC1 returned Mtb UGM inh inactive, Rv3671c protease inactive, GDH-TPI inh inactive, RecA intein inh inactive, Mtb betalactam inactive and FBA Mtb inh inactive.
`Cc1ccc(CNC(=O)Cn2c(=O)n(-c3ccccc3)c(=O)c3sccc32)cc1` gave Mtb UGM inh inactive, Rv3671c protease inactive, GDH-TPI inh inactive, RecA intein inh inactive, Mtb betalactam inactive and FBA Mtb inh inactive.
Screening CCCCc1cc(=O)oc2cc(OCC(=O)N3C[C@H]4C[C@@H](C3)c3cccc(=O)n3C4)ccc12 returned Mtb UGM inh inactive, Rv3671c protease inactive, GDH-TPI inh inactive, RecA intein inh inactive, Mtb betalactam inactive and FBA Mtb inh inactive.
